The term inhibition denotes the drop in the measured response relative to a control, in per cent.

Molecules are shown by their SMILES. Screen size: about 3,600 compounds; about 900 (25%) were called active. A selection follows. Potency and affinity values are given separately. A number with no mark means an inactive call. How the calls were made is not given here.

The target in this assay is Protein Tat (Human immunodeficiency virus type 1 group M subtype B (isolate HXB2)) (UniProt P04608). As to the kind of experiment: HIV-1 Tat–TAR interaction blockers – biochemical, fluorescence polarization, FAM-labeled TAR RNA, counter-screen for Vif-APOBEC3G degradation inhibitor project, dose response (AID 1117361). The following applies: Tat-TAR RNA binding; series mostly up to 100 µM; inhibition: at the top concentration. Background: In fluorescence polarisation assays a small probe gives low polarisation when free and higher when bound to something large.
`O=C(NCc1ccncc1)c1cnccn1`: the outcome was inactive.
As for `COC(=O)c1ccc(NC(=S)NCCC2=CCCCC2)cc1`, the “inhibition” value was 2.03%.
As for `CC(=O)Nc1ccc(NC(=O)C(C)OC(=O)CCc2c[nH]c3ccccc23)cc1` (stereo unspecified), the compound was classed as inactive.
For the compound `C=CCN(CC=C)C(=S)NC(=O)c1ccc([N+](=O)[O-])cc1`, the “inhibition” value was 6.14%.
In the case of `C/C(=N\NC(=O)c1cnccn1)c1ccc([N+](=O)[O-])cc1`, the “inhibition” value was 3.3%.
With `CC1=CC(C)(C)N=C(Nc2nc(C)c3cc(C)cc(C)c3n2)N1`, the compound was called inactive.
For the compound `O=C(C/C=N/OCc1c(Cl)cccc1Cl)c1ccc(Cl)cc1`, the “inhibition” value was 2.73%.
As to `CC(C)(C)OC(=O)N1CCCC1C(=O)N1CCc2ccccc21` (stereo unspecified), the call was inactive.
The same measure, in the same setting: for `O=[N+]([O-])c1ccc2nc(-c3ccccc3)oc2c1` the value was “inactive”.
With `CC(=O)c1cc2c(cc1NC(=O)CSc1nc3ccccc3o1)OCO2`, the “inhibition” value was 19.1%.
Same read-out and setting: for `CC(=O)NNC(=O)C(O)(c1ccccc1)c1ccccc1` the value was 6.08%.
Regarding `CC(C)c1ccc(S(=O)(=O)/N=C2/C=CC(=O)c3ccccc32)cc1`, the “inhibition” value was 13.2%.
As to `CCc1ccc(S(=O)(=O)/N=C2\C=CC(=O)c3ccccc32)cc1`, the “inhibition” value is 22.3%.
For `CN(C)c1ccc(NC(=O)Nc2cccc(Cl)c2)cc1`, the “inhibition” value is 6.08%.
As for `COc1ccc(C(=O)N2CCCN(C)CC2)cc1S(=O)(=O)N1CCCc2ccccc21`, the “inhibition” value was 2.03%.
Same read-out and setting: next, `COC(=O)C1=C(C)NC(=O)NC1c1ccc2c(c1)OCO2` (stereo unspecified): 5.01%; `Cc1ccc(CCNC(=O)C2CCN(S(=O)(=O)c3ccc4c(c3)CCC(=O)N4)CC2)cc1`: 6.76%.
Still for that read-out and setting: next, `CC1CCCC(NC(=O)C2CCC(CNc3c(N4CCCC4)c(=O)c3=O)CC2)C1C` (stereo unspecified): 3.3%.
With `CCOC(=O)c1c(C)[nH]c(C(=O)COC(=O)CN2C(=O)C3CCCCC3C2=O)c1C` (stereo unspecified), the result was inactive.
Take `COc1ccc(C(=O)OCC(=O)c2c(N)n(C)c(=O)n(C)c2=O)cc1OC`: the “inhibition” value is 4.12%.
Take `COc1ccc(CC(=O)Oc2ccc(F)c(F)c2)cc1S(=O)(=O)N1CCOCC1`: the outcome was inactive.
Regarding `CC1(C)CCN(Cc2ccccc2)C1CC#N` (stereo unspecified), the “inhibition” value is 12.8%.
As to `COC(=O)c1cnn2c(C)c(Cc3cccc(F)c3)c(C)nc12`, the outcome was inactive.
With `COC(=O)C1CCN(C(=O)NC(C)(C)C)CC1`, the compound was classed as inactive.
Regarding `COc1cc2oc3ccccc3c2cc1N(CC(=O)N(C)C)S(=O)(=O)c1ccccc1`, the “inhibition” value is 4.05%.
In the case of `CCOc1cc(C2NC(=O)NC(C)=C2C(=O)NCc2ccccc2)c(Cl)cc1O` (stereo unspecified), the “inhibition” value was 2.7%.
For the compound `O=C(O)c1ccc(S(=O)(=O)c2ccc3c(c2)C(=O)N(Cc2ccco2)C3=O)cc1`, the “inhibition” value is 29.3%.
Take `c1ccc(Cn2nnnc2-c2ccco2)cc1`: the “inhibition” value was 13.5%.
Regarding `O=C1c2ccccc2C(=O)N1CCC(c1ccc(F)cc1)c1ccco1` (stereo unspecified), the call was inactive.
With `Cn1c(N)c(C(=O)CCl)c(=O)n(Cc2ccccc2)c1=O`, the result was inactive.
Regarding `CC1CCCCN1C(=O)c1ccc(S(=O)(=O)N2CCCCC2C)cc1` (stereo unspecified), the “inhibition” value was 0.68%.
For `COCCn1c(COc2cccc(OC)c2)nnc1SCC(=O)N1CCOCC1`, the “inhibition” value is 2.03%.
On to `NC(=O)C[C@@H]1N[C@]2(C(=O)Nc3ccccc32)[C@@H]2C(=O)N(c3cc(C(F)(F)F)ccc3Cl)C(=O)[C@H]12`, for which the “inhibition” value was 18.9%.
In the case of `CCn1c(C(=O)OC)cc2c1ccn2-c1ccc(F)cc1`, the “inhibition” value was 2.03%.
Consider `Cc1cccc(N(C(=O)c2ccc(Cl)cc2)C2CS(=O)(=O)CC2OC(=O)c2ccc(Cl)cc2)c1` (stereo unspecified), for which the compound was called inactive.
On to `O=C(CSc1nncs1)NC(=O)NCc1ccccc1`, for which the “inhibition” value is 3.38%.
Turning to `COc1ccccc1C(=O)C1CCCN(Cc2ccc3c(c2)OCCO3)C1` (stereo unspecified), the “inhibition” value is 9.07%.
As to `COC(=O)c1c(C)[nH]c(C(=O)CSc2ccc(Cl)cc2)c1C`, the compound was called inactive.
Consider `Cn1nccc1NC(=O)Nc1ccc(Cl)cc1`, for which the compound was classed as inactive.
`CC(C)(C)c1ccc(NC(=O)N2CCN(c3ccc([N+](=O)[O-])cn3)CC2)cc1`: the “inhibition” value was 7.42%.
Still for that read-out and setting: next, `Cn1nc(C(=O)OCC(=O)N2CCc3ccccc32)c2ccccc2c1=O`: 3.38%; `Cc1ccc(C2(C(F)(F)F)NC(=O)N3CCN=C3S2)cc1` (stereo unspecified): 8.78%.
The same measure, in the same setting: for `Cc1nc(N2CCN(Cc3ccccc3)CC2)nc2c1C(=O)CCC2` the value was 15.5%; for `CCOc1ccc(NC(=O)CCS(=O)(=O)c2ccc(Br)cc2)cc1`, 16.4%.
On to `NS(=O)(=O)c1ccc(CCNC(=O)CCS(=O)(=O)c2ccc(Br)cc2)cc1`, for which the call was inactive.
With `COc1ccc(Cl)cc1NC(=O)CCS(=O)(=O)c1ccc(Br)cc1`, the “inhibition” value is 9.02%.
Still for that read-out and setting: for `CCOc1ccccc1NC(=O)CCS(=O)(=O)c1ccc(Br)cc1` the value was 1.67%; for `CCc1cccc(NC(=O)CCS(=O)(=O)c2ccc(Br)cc2)c1`, 5.68%.
In the case of `O=C(CCS(=O)(=O)c1ccc(Br)cc1)NCCc1ccccc1`, the compound was called inactive.
On the same count and under the same terms, next, `Cc1ccccc1OCCC(=O)Nc1ccccc1C(=O)NC1CC1`: “inactive”.
In the case of `OC(c1ccc(Cl)cc1)C(O)c1nc2ccccc2[nH]1` (stereo unspecified), the “inhibition” value is 1.67%.
Same read-out and setting: for `CCCCOc1ccc(C(=O)NCC(=O)NCC(=O)OCC)cc1` the value was 26.4%.
On to `CCCCn1nc(C(=O)O)ccc1=O`, for which the result was inactive.
On the same count and under the same terms, next, `COc1ccc(CNC(=O)c2sc3nc4c(c(C(F)(F)F)c3c2N)CCC4)cc1OC`: “inactive”; `CC(=O)Nc1ccc(NC(=O)C(C)OC(=O)CC23CC4CC(CC(Br)(C4)C2)C3)cc1` (stereo unspecified): “inactive”.
The same measure, in the same setting: next, `CC1CCCN(CC(O)CN2CCN(CC(O)CN3CCCC(C)C3)C(C)C2)C1` (stereo unspecified): “inactive”.
For the compound `CCCc1n[nH]c2c1C(=O)C(C(=O)OC)C(C)(C)C2` (stereo unspecified), the “inhibition” value is 3.38%.
Take `COC(=O)C1C(O)=C(C=Nc2ccc(N)cc2)C(=O)CC1(C)C` (stereo unspecified): the compound was called inactive.
Same read-out and setting: for `CCCC(=O)C1=C(N(C)c2ccccc2)CC(C)(C)CC1=O` the value was “inactive”; for `O=C(Nc1nnc(SCc2c(Cl)cccc2Cl)s1)c1cccc([N+](=O)[O-])c1`, “inactive”.
As for `CCOC(=O)N1CCC(Nc2c(-c3ccc(C)cc3)c(=O)c2=O)CC1`, the “inhibition” value was 5.46%.
With `O=C(Cn1cnc2c(cnn2-c2ccc(F)cc2)c1=O)N1CCN(c2ccccc2)CC1`, the outcome was inactive.
Same read-out and setting: next, `COc1cc(C2Nc3cccc4cccc(c34)N2)cc(OC)c1OC(C)=O`: “inactive”.
On to `COc1cc(C)c(C2NC(=O)c3ccccc3N2)cc1C` (stereo unspecified), for which the “inhibition” value is 6.35%.
Same read-out and setting: next, `CCOC(=O)c1sc(C)c2c(=O)n(CCc3ccccc3)nnc12`: 6.76%; `O=C(/C=C/Nc1ccccc1Br)c1ccccn1`: 14.2%.
On to `O=C(CSc1ncn[nH]1)Nc1nc(-c2ccccc2)ns1`, for which the result was inactive.
Take `O=C(CSc1ncn[nH]1)Nc1c(Br)cc([N+](=O)[O-])cc1Br`: the “inhibition” value is 2.05%.
In the case of `CCOc1cc(NC(=S)NCC(C)C)c(OCC)cc1NC(=O)c1cccs1`, the “inhibition” value is 2.73%.
Turning to `Cc1ccc(C)c(S(=O)(=O)Nc2ccccc2C(=O)Nc2ccccc2N2CCOCC2)c1`, the “inhibition” value was 0.68%.
Take `COc1ccccc1NS(=O)(=O)c1cc(C(=O)NCCN2CCOCC2)ccc1Cl`: the compound was called inactive.
Turning to `COc1cccc(OC)c1C(=O)Nc1cc(Cl)ccc1N1CCOCC1`, the “inhibition” value was 6.76%.
Take `CN1CCN(S(=O)(=O)Cc2ccc(Cl)cc2)CC1`: the call was inactive.
Consider `O=C(NCc1ccccc1)/C(=C/c1ccc(OC(F)F)cc1)c1ccccc1`, for which the result was inactive.
As to `O=C(CCS(=O)(=O)c1ccc(Br)cc1)N1CCN(c2ccc(F)cc2)CC1`, the “inhibition” value is 4.12%.
On the same count and under the same terms, for `Cc1ccc(C(C)C)c(OCCCN2CC(C)OC(C)C2)c1` (stereo unspecified) the value was 0.68%.
As for `COC(=O)c1ccccc1NC(=O)C(C)Oc1ccccc1` (stereo unspecified), the call was inactive.
Turning to `COC(=O)c1ccccc1NC(=O)CSCC(=O)Nc1ccccc1`, the “inhibition” value is 9.46%.
In the case of `Cc1nnc(-c2cnn(C)c2N)n1Cc1ccc(Cl)cc1`, the “inhibition” value was 2.7%.
For `COc1cc(/C=C2\CC/C(=C\c3cc(OC)c(O)c(OC)c3)C2=O)cc(OC)c1O`, the compound was called inactive.
Still for that read-out and setting: for `COc1cc(C(=O)OCCN2CCCCC2)ccc1O` the value was “inactive”; for `CC12C(=O)N(c3ccccc3C(=O)O)C(=O)C1C1C=CC2C1` (stereo unspecified), “inactive”; for `Cc1nc2ccccc2c2oc(C(=O)N3CCN(C(=O)c4ccco4)CC3)cc12`, “inactive”.
Still for that read-out and setting: next, `Cc1cc(C(=O)N2CCN(CCc3ccccc3)CC2)no1`: “inactive”.
With `CC(=O)c1c(C)[nH]c(C(=O)Nc2ccc(C)c(C)c2)c1C`, the “inhibition” value is 6.14%.
Consider `CN(C)c1ccc(/C=C/C#N)cc1`, for which the call was inactive.
`CCC(C(=O)Nc1cc(C(=O)O)ccc1C)c1ccccc1` (stereo unspecified): the compound was classed as inactive.
As to `Cc1ccc(S(=O)(=O)N2CCCCC2)cc1C(=O)Nc1ccc2cn[nH]c2c1`, the “inhibition” value was 1.35%.
Consider `CCC(C)NC(=O)Cc1cn(C)c2ccccc12` (stereo unspecified), for which the call was inactive.
As for `CCc1nnc(NC(=O)CC(CN(C)S(=O)(=O)c2ccccc2)c2ccccc2)s1` (stereo unspecified), the “inhibition” value is 3.38%.
For the compound `C#CCSc1nnc(-c2sc3ccccc3c2Cl)o1`, the outcome was inactive.
For the compound `CCCCOC(=O)CCCN1C(=O)/C(=C2\SC(=S)N(CCCC(=O)OCCCC)C2=O)SC1=S`, the call was inactive.
As for `Cc1ccc(NC(=O)CCC(=O)NNC(=O)COc2cccc3ccccc23)c(C)c1`, the “inhibition” value was 6.08%.
Turning to `O=C(CCCCCN1C(=O)c2ccccc2C1=O)Nc1nccs1`, the “inhibition” value was 1.67%.
With `O=C(CCn1c(=S)oc2ccccc21)Nc1ccc2c(c1)OCCO2`, the outcome was inactive.
The same measure, in the same setting: next, `O=C(O)CCCN1C(=O)/C(=C\C(Cl)=C\c2ccccc2)SC1=S`: “inactive”; `CCc1ccccc1NNC(=O)CCc1ccccc1`: “inactive”.
On to `CN(CC(=O)Nc1ccccc1Cl)C(=O)Cn1cc(C(F)(F)F)cc(Cl)c1=O`, for which the “inhibition” value is 0.33%.
Consider `Cc1ccc(C)c(NC(=O)CSc2ncnc3nc[nH]c23)c1`, for which the “inhibition” value was 4.09%.
Take `CC(C)(C)c1ccc(-c2nnc(SCCC#N)n2C2CCCC2)cc1`: the compound was called inactive.
Take `Cc1nc(C)c2c(c1C(F)(F)F)-c1ccccc1C2(F)F`: the compound was called inactive.
On the same count and under the same terms, for `O=c1[nH][nH]c(=O)c2nc(Nc3ccccc3)ncc12` the value was “inactive”.
Turning to `CCc1nc(NCC2CCCN2CC)c2nnn(Cc3ccccc3F)c2n1` (stereo unspecified), the “inhibition” value was 16.2%.
On to `CCN1CCN(C(=O)C2COc3ccccc3O2)CC1` (stereo unspecified), for which the compound was classed as inactive.
Turning to `Cc1ccc(N=Nc2ccc(N)cc2C)c(S(N)(=O)=O)c1`, the “inhibition” value is 24.7%.
For the compound `Cc1c(C(=O)O)oc2ccc(S(=O)(=O)N3CCC(C)CC3)cc12`, the “inhibition” value is 2.7%.
As for `CCOC(=O)CNc1nc2ccccc2n2c(C)nnc12`, the “inhibition” value was 5.77%.
On the same count and under the same terms, for `CC(C)c1nc2ccccc2n1CCC(=O)O` the value was 2.03%.
`O=C1CN(C(=O)COC(=O)CCSc2ccccc2Cl)c2ccccc2N1`: the outcome was inactive.
Take `Cc1ccc(-c2nnc(SCC(=O)N3CC(C)CC(C)C3)o2)cc1C` (stereo unspecified): the “inhibition” value was 4.77%.
Still for that read-out and setting: for `Cc1ccc(-n2nnc3c(=O)n(CC(=O)c4ccccc4)cnc32)cc1` the value was 1.35%.

These data come from PubChem BioAssay AID1117361 (Southern Research Institute, 2015).
